Test results reported in the supplement of paper PMC3545927.
This is one part of the list. No count for the full screen is at hand.

Target: furin, P09958
Assay: furin cleavage Z-score vs untreated control; higher = more cleavage, active = 3.5 or more, inactive = 1 or less, 8 variable residues between constant flanks
Procedure, shortened: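 Furin-free reactions served as the baseline for the cleavage Z-score, which is the log read count lowess-adjusted and scaled by median absolute deviation. Counts came from released DNA, adapter-tagged by PCR and sequenced. Purified furin had cut 8-mer peptides fused to a cDNA oligonucleotide on magnetic beads during 7.5, 15 or 30 min at 1:10 enzyme:substrate.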
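Further: purified furin at 1:10 enzyme:substrate in 50 mM HEPES pH 7.5.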

furin, P09958, sequence (P09958 whole entry): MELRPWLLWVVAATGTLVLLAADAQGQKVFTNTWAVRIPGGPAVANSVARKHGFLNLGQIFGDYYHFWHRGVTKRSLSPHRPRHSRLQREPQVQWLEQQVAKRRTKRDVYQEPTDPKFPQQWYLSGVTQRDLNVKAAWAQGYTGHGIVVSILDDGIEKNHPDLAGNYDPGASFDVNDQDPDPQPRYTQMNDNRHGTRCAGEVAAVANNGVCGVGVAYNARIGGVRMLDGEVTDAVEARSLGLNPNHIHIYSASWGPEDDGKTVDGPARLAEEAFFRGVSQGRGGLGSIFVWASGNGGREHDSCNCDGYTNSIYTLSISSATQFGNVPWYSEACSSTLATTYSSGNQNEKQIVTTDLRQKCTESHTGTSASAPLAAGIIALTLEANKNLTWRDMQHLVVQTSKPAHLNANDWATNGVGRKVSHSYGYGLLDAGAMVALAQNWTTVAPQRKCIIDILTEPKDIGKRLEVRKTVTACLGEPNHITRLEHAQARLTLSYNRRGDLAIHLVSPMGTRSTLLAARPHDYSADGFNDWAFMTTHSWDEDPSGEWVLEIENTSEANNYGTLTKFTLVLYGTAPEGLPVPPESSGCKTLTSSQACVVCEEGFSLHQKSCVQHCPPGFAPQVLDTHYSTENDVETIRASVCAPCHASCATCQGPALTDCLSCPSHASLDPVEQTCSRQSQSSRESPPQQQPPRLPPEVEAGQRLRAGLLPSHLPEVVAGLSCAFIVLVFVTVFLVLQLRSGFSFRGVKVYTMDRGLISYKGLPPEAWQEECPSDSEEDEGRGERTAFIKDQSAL

## CASGPCSAHLAGNASASA [HC2496]
7.5 min
  furin cleavage Z-score: -0.802 (inactive)
15 min
  furin cleavage Z-score: 0.24 (inactive)
30 min
  furin cleavage Z-score: 0.168 (inactive)

## CAADAVDGAGAGNASASA [CS10]
7.5 min
  furin cleavage Z-score: 0.632 (inactive)
15 min
  furin cleavage Z-score: -1.19 (inactive)
30 min
  furin cleavage Z-score: 1.15

## CALNNTRPPLAGNASASA [HC430]
7.5 min
  furin cleavage Z-score: 2.07
15 min
  furin cleavage Z-score: 0.471 (inactive)
30 min
  furin cleavage Z-score: 1.95

## CACGSSDLYLAGNASASA [HC723]
7.5 min
  furin cleavage Z-score: -2.29 (inactive)
15 min
  furin cleavage Z-score: -1.54 (inactive)
30 min
  furin cleavage Z-score: -0.552 (inactive)

## CATTPCSVSWAGNASASA [HC1890]
7.5 min
  furin cleavage Z-score: -0.725 (inactive)
15 min
  furin cleavage Z-score: -1.82 (inactive)
30 min
  furin cleavage Z-score: -0.963 (inactive)

## CAQVGDFHYVAGNASASA [HC1208]
7.5 min
  furin cleavage Z-score: -1.01 (inactive)
15 min
  furin cleavage Z-score: 0.348 (inactive)
30 min
  furin cleavage Z-score: -0.0115 (inactive)

## CAGPIRLKRDAGNASASA [FS-593]
7.5 min
  furin cleavage Z-score: 15 (active)
15 min
  furin cleavage Z-score: 15.3 (active)
30 min
  furin cleavage Z-score: 10.9 (active)

## CARVERFKRDAGNASASA [FS-1567]
7.5 min
  furin cleavage Z-score: 12.4 (active)
15 min
  furin cleavage Z-score: 11.1 (active)
30 min
  furin cleavage Z-score: 8.4 (active)

## CAKQHRLKRYAGNASASA [FS-1349]
7.5 min
  furin cleavage Z-score: 11.1 (active)
15 min
  furin cleavage Z-score: 11.6 (active)
30 min
  furin cleavage Z-score: 10 (active)

## CALPGNPAIAAGNASASA [HC1051]
7.5 min
  furin cleavage Z-score: 0.0659 (inactive)
15 min
  furin cleavage Z-score: -0.342 (inactive)
30 min
  furin cleavage Z-score: -0.64 (inactive)

## CACGPVYCFTAGNASASA [HC412]
7.5 min
  furin cleavage Z-score: 0.624 (inactive)
15 min
  furin cleavage Z-score: 0.0869 (inactive)
30 min
  furin cleavage Z-score: -0.506 (inactive)

## CAVKSRKRRKAGNASASA [FS-149]
7.5 min
  furin cleavage Z-score: 11 (active)
15 min
  furin cleavage Z-score: 11.7 (active)
30 min
  furin cleavage Z-score: 8.76 (active)

## CARKRRKRKKAGNASASA [FS-858]
7.5 min
  furin cleavage Z-score: 0.153 (inactive)
15 min
  furin cleavage Z-score: 0.772 (inactive)
30 min
  furin cleavage Z-score: 1.09

## CAHPLRKRRKAGNASASA [FS-131]
7.5 min
  furin cleavage Z-score: 8.81 (active)
15 min
  furin cleavage Z-score: 9.6 (active)
30 min
  furin cleavage Z-score: 7.46 (active)

## CAPPLVETWKAGNASASA [HC1308]
7.5 min
  furin cleavage Z-score: 2.31
15 min
  furin cleavage Z-score: 0.789 (inactive)
30 min
  furin cleavage Z-score: -0.408 (inactive)

## CASTPCSAHIAGNASASA [HC2564]
7.5 min
  furin cleavage Z-score: -0.152 (inactive)
15 min
  furin cleavage Z-score: -1.03 (inactive)
30 min
  furin cleavage Z-score: -0.677 (inactive)

## CALWWLQYFLAGNASASA [HC582]
7.5 min
  furin cleavage Z-score: -0.496 (inactive)
15 min
  furin cleavage Z-score: -0.768 (inactive)
30 min
  furin cleavage Z-score: -1.19 (inactive)

## CAEVVDSTWVAGNASASA [HC132]
7.5 min
  furin cleavage Z-score: -0.25 (inactive)
15 min
  furin cleavage Z-score: 1.14
30 min
  furin cleavage Z-score: -1.05 (inactive)

## CATTPDSGSWAGNASASA [HC52]
7.5 min
  furin cleavage Z-score: -0.899 (inactive)
15 min
  furin cleavage Z-score: -0.656 (inactive)
30 min
  furin cleavage Z-score: -0.757 (inactive)

## CASTPCSKHLAGNASASA [HC2534]
7.5 min
  furin cleavage Z-score: 1
15 min
  furin cleavage Z-score: -1.62 (inactive)
30 min
  furin cleavage Z-score: 0.302 (inactive)

## CAVLEESKRLAGNASASA [FS-1429]
7.5 min
  furin cleavage Z-score: -0.217 (inactive)
15 min
  furin cleavage Z-score: -1.55 (inactive)
30 min
  furin cleavage Z-score: -0.503 (inactive)

## CASTPCSARLAGNASASA [HC2553]
7.5 min
  furin cleavage Z-score: 0.576 (inactive)
15 min
  furin cleavage Z-score: 0.581 (inactive)
30 min
  furin cleavage Z-score: -0.498 (inactive)

## CATTYRSKRLAGNASASA [FS-886]
7.5 min
  furin cleavage Z-score: 8.78 (active)
15 min
  furin cleavage Z-score: 10.5 (active)
30 min
  furin cleavage Z-score: 9.12 (active)

## CASTPRSKRLAGNASASA [FS-1091]
7.5 min
  furin cleavage Z-score: 3.77 (active)
15 min
  furin cleavage Z-score: 6.77 (active)
30 min
  furin cleavage Z-score: 5.46 (active)

## CAHTWREKRLAGNASASA [FS-31]
7.5 min
  furin cleavage Z-score: 1.05
15 min
  furin cleavage Z-score: 0.418 (inactive)
30 min
  furin cleavage Z-score: 0.0913 (inactive)

## CAEVQTSTWVAGNASASA [HC2202]
7.5 min
  furin cleavage Z-score: 0.816 (inactive)
15 min
  furin cleavage Z-score: 1.29
30 min
  furin cleavage Z-score: 1.14

## CARRPRPRREAGNASASA [FS-1480]
7.5 min
  furin cleavage Z-score: 8.98 (active)
15 min
  furin cleavage Z-score: 9.92 (active)
30 min
  furin cleavage Z-score: 8.21 (active)

## CADPLRPRREAGNASASA [FS-122]
7.5 min
  furin cleavage Z-score: 5.53 (active)
15 min
  furin cleavage Z-score: 5.14 (active)
30 min
  furin cleavage Z-score: 4.87 (active)

## CADPLVAEEDAGNASASA [HC1289]
7.5 min
  furin cleavage Z-score: -0.0204 (inactive)
15 min
  furin cleavage Z-score: -0.956 (inactive)
30 min
  furin cleavage Z-score: -0.261 (inactive)

## CARRPRFKDIAGNASASA [FS-3058]
7.5 min
  furin cleavage Z-score: 0.143 (inactive)
15 min
  furin cleavage Z-score: -0.201 (inactive)
30 min
  furin cleavage Z-score: 0.618 (inactive)

## CARRRRPERVAGNASASA [FS-3064]
7.5 min
  furin cleavage Z-score: 0.335 (inactive)
15 min
  furin cleavage Z-score: 0.809 (inactive)
30 min
  furin cleavage Z-score: 1.19

## CARRRRPRREAGNASASA [FS-1404]
7.5 min
  furin cleavage Z-score: 7.83 (active)
15 min
  furin cleavage Z-score: 8.28 (active)
30 min
  furin cleavage Z-score: 6.14 (active)

## CARRRRPERGAGNASASA [FS-495]
7.5 min
  furin cleavage Z-score: 1.03
15 min
  furin cleavage Z-score: 0.676 (inactive)
30 min
  furin cleavage Z-score: 1.87
